Measurements reported in article PMC12136788.
Where a chain is given by its changes, count along the chain named. Over roughly 24,000 sequences, “enrichment r” has its median near 0.99; the highest 2% begin near 3.7. Shown is part of a subset that was picked to be rich in the highest values.

B1: chr4:76721835:76721836:+_ENSG00000138768_ENST00000264904|hu_mus|hu_hu_hu_mus_True|58_108 (ssRNA)
RNA: GGGAGUUCUACAGUCCGACGAUCGUUGGCUGGGGUUUUCUGAGACGCUCUGGAAUAUAACUCAUGUUUGCUAAUAAUCCUAGUUUCCUCUAUGAAAUUCUCUUUGCCAAUCCUCUUCUCUAUUAGUUGCUUUAGUUUCUCUUUCAACAGAGGAUUGAGCAUCA
B2: chr12:48362563:48362564:+_ENSG00000134291_ENST00000256686|hu_mus|FALSE|FALSE (ssRNA)
RNA: GGGAGUUCUACAGUCCGACGAUCUCCGUCAAGCCCUUCGAUAGACCCUUGCGGGGGAAACUGUAAUCACUUUGUAUGGGGAAGGAAAAGAAACGCCAAAAACUUUCCAAAAAGCGGGGGUGGGGUGAGGCGGGAGGGGGAGGUCAACAGAGGAUUGAGCAUCA
B3: chr14:76904430:76904431:+_ENSMUSG00000022010_ENSMUST00000022587|mus_mus|mus_mus_mus_hu_True|48_98 (ssRNA)
RNA: GGGAGUUCUACAGUCCGACGAUCUGCAGCCAAAAACAGAGAGAGGGAAAAAAAGAGGGAACACCAGCAGCCUUGUAUAAGCUAGAUAAAACCGCCUGGCUUUCCGCAGCCCAGGGAGAAACAGAAAACGGCAGCCCUAAUUUACAACAGAGGAUUGAGCAUCA
B4: chr14:76904430:76904431:+_ENSMUSG00000022010_ENSMUST00000022587|mus_mus|mus_mus_mus_hu_True|38_98 (ssRNA)
RNA: B3 RNA with C91U, G93U, C94U, G97A, U101G, C104U
B5: chr14:76904430:76904431:+_ENSMUSG00000022010_ENSMUST00000022587|mus_mus|mus_mus_mus_hu_True|98_98 (ssRNA)
RNA: B3 RNA with C91U, G93U, C94U
B6: chr14:76904430:76904431:+_ENSMUSG00000022010_ENSMUST00000022587|mus_mus|mus_mus_mus_hu_True|48_88 (ssRNA)
RNA: GGGAGUUCUACAGUCCGACGAUCUGCAGCCAAAAACACCCUCGUGGCGGGAGGGAGGGAACACCAGCAGCCUUGUAUAAGCUAGAUAAAACCGCCUGGCUUUCCGCAGCCCAGGGAGAAACAGAAAACGGCAGCCCUAAUUUACAACAGAGGAUUGAGCAUCA
B7: chr14:76904430:76904431:+_ENSMUSG00000022010_ENSMUST00000022587|mus_mus|mus_mus_mus_hu_True|98_108 (ssRNA)
RNA: B3 RNA with A27U, C29G, C30A, C36A, C91U, G93U, C94U
B8: chr14:76904430:76904431:+_ENSMUSG00000022010_ENSMUST00000022587|mus_mus|mus_mus_mus_hu_True|88_98 (ssRNA)
RNA: B3 RNA with A47C, A48G, A49G, A50G, A52G, A53G, C91U, G93U, C94U
B9: chr14:76904430:76904431:+_ENSMUSG00000022010_ENSMUST00000022587|mus_mus|mus_mus_mus_hu_True|68_68 (ssRNA)
RNA: GGGAGUUCUACAGUCCGACGAUCUGCAGCCAAAAACACCCUCGUGGAAAAAAAGAGGGAACACCAGCAGCCUGGUUUAAGCUAGAUAAAAUCUUCUGGCUUUCCGCAGCCCAGGGAGAAACAGAAAACGGCAGCCCUAAUUUACAACAGAGGAUUGAGCAUCA
B10: chr7:148083511:148083512:+_ENSMUSG00000025487_ENSMUST00000026560|mus_mus|FALSE|FALSE (ssRNA)
RNA: GGGAGUUCUACAGUCCGACGAUCCAAAUCCAGCACUCGCGGCUGCACCCACGUCAUGUGAACCCGCUUGUCCACCUCGUCUAUGCUGCCUCUCACCAGCCCCACCGAGAGUGCCUUCAUCACCAGCAACUCCACCUUGUUGACCAACAGAGGAUUGAGCAUCA
B11: 104840732_104840852_1265_3pUTR_ENSMUSG00000021710_ENSMUST00000109315|mouse|control|control (ssRNA)
RNA: GGGAGUUCUACAGUCCGACGAUCGACCACCUCAAUGGGAAAGUACUCCUUGAGGGACUCCUGGUCCACAGAGUACUUGAGCUCCUCUGUCUGGGUCAUGUAGUAAUGGAGGUCCCAUGCGUUGAUCUUCCCGUCGUAUGCAAACAACAGAGGAUUGAGCAUCA
B12: chr15:63447868:63447869:-_ENSG00000185088_ENST00000411926|hu_hu|FALSE|FALSE (ssRNA)
RNA: GGGAGUUCUACAGUCCGACGAUCCCCUUCUGUGAGUCUGGCCUUUCCUCCUGUAGGCUGGCACAACACUGUUGAACAACCUACACAAAGAACCACUGUCUGAGCAUGGCUGAAAACCGUGGUGAUCUUGUAGCAACCUGGACACAACAGAGGAUUGAGCAUCA
B13: chr3:148479741:148479742:-_ENSMUSG00000028184_ENSMUST00000106128|mus_mus|motif|central (ssRNA)
RNA: GGGAGUUCUACAGUCCGACGAUCACAAUGCAGGCCUACAGAAAAACAAAACAAAACAAAAACAAAAACCGGUAGGGCCCGGUUUACAGACUCAGUUCACCAACUGCCGCAAGGAACAUGGCCGGGAGGGAGGGUCUCUUGUUUCAACAGAGGAUUGAGCAUCA
B14: chr2:175006660:175006661:-_ENSG00000138430_ENST00000344357|hu_mus|motif|central (ssRNA)
RNA: GGGAGUUCUACAGUCCGACGAUCUAGAAUGGGCCCAAUCAUCUCCUCGUCCUUCAGCUGGAGCUCCUCGUGAAUUAUCUCGGUGUCUCGGAUGGGAUCUACACUUCCUUCAACAUGCGUGAUAUCAUCGUCUUCAAAAGCACGCAACAGAGGAUUGAGCAUCA
B15: chr17:56552419:56552420:-_ENSMUSG00000013236_ENSMUST00000086828|mus_mus|mus_mus_mus_hu_False|38_98 (ssRNA)
RNA: GGGAGUUCUACAGUCCGACGAUCAAAAAAUACACUAUAAAAAAAAAAUGAAAUGUCACGGGAUACAGUUACACUGAGAGUUUUAAAAGAAAGCUGGAAAAAAAAUGCAGCCCAGUGUCCCCAGGCUGCAGAGCGGGGAGGAGCCAACAGAGGAUUGAGCAUCA
B16: chr17:56552419:56552420:-_ENSMUSG00000013236_ENSMUST00000086828|mus_mus|mus_mus_mus_hu_False|38_88 (ssRNA)
RNA: B15 RNA with A38U, A39U, U48A, G49A, A50G, U53A, G54A, U55A, C56A
B17: chr17:56552419:56552420:-_ENSMUSG00000013236_ENSMUST00000086828|mus_mus|mus_mus_mus_hu_False|1_38 (ssRNA)
RNA: B15 RNA with A38U, A39U, A138C, G139A, C143G
B18: chr17:56552419:56552420:-_ENSMUSG00000013236_ENSMUST00000086828|mus_mus|mus_mus_mus_hu_False|38_38 (ssRNA)
RNA: B15 RNA with A38U, A39U
B19: 154963464_154963584_1656_3pUTR_ENSMUSG00000042751_ENSMUST00000043313|mouse|control|control (ssRNA)
RNA: GGGAGUUCUACAGUCCGACGAUCCUGGUUGGCAGAGAACCCACUCAAUGCUACUGGUCAGACACACAGCAUCAAGACCACGAUCAUCUGAAACCAGGGACUCAAAUUCUGAGAAACCCUACUCUUCCCAGACUUAUGUACCAGCAACAGAGGAUUGAGCAUCA
B20: chr8:145151508:145151509:+_ENSG00000179091_ENST00000318911|hu_hu|FALSE|FALSE (ssRNA)
RNA: GGGAGUUCUACAGUCCGACGAUCACCUUCCCGCAGUGACACCCCGGUGGGUGGCUCGCAGUAGCCCGUGAGCAGGGAGAAGACGUAGUCCUCACCACCAUGCCUAGCUCGCACGAUGUAGCUGAGGUCAGGGGGCAAUGCUCCCAACAGAGGAUUGAGCAUCA
B21: 35238635_35241177_7885_CDS_ENSMUSG00000029104_ENSMUST00000080036|mouse|control|control (ssRNA)
RNA: GGGAGUUCUACAGUCCGACGAUCCUGGCCCAGCUUGUAGCUCAUGUUGCCUGGCUCCCGCUCUGGGUUGAUCUGCAGCAGCAGCUUGUCAUGGCUGAUAAGAGCACCUGUAGUAGCUGGUAACAGAGAAGGGACAGGAUCCCACAACAGAGGAUUGAGCAUCA
B22: chr8:13020401:13020402:+_ENSMUSG00000031442_ENSMUST00000123811|mus_hu|FALSE|FALSE (ssRNA)
RNA: GGGAGUUCUACAGUCCGACGAUCUGAUUCCGCACCCUGGAGGUCUGGCCAGUGACGGCUACAAGCCGCUGGGAGGGUAGCGUGAGGGGAAUGCAGCCACGCCUGCCUCCACUGUGCUGGGGCUGGGAACCGUGAGGCUGUGAGCAACAGAGGAUUGAGCAUCA

Target: T1, UNK ZnF1-3 (human, UniProt Q9C0B0 31-174)
T1 sequence: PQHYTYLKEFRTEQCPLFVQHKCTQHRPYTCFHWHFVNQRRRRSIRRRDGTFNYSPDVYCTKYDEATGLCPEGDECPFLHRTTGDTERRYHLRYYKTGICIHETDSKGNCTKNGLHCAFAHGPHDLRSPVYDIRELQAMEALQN
Experiment: nsRBNS (natural sequence RNA bind-n-seq); RBNS binding buffer (assumed for nsRBNS): 25 mM Tris pH 7.5, 150 mM KCl, 3 mM MgCl2, 0.01% Triton X-100, 500 ug/ml BSA, 20 U/ml SUPERase-In, 4 C; UNK is unkempt and MSI1 is Musashi-1; names of the RNAs are library labels; protein concentration not given here; high values mean tight binding

Binder	binding signal [enrichment R]
B1	0.387
B2	2.36
B3	3.64
B4	4.97
B5	4.46
B6	2.24
B7	3.93
B8	3.29
B9	2.29
B10	0.937
B11	0.691
B12	0.955
B13	2.06
B14	0.77
B15	7.57
B16	13.5
B17	5.3
B18	5.93
B19	1.29
B20	1.01
B21	1.21
B22	1.36
